# PubChem BioAssay (NCATS)
# Inconclusive results are not listed. Activity calls are given as the source filed them. Calls follow the shape of the dose curve; as a rule, active = well fitted inhibition curve with a large enough effect; inconclusive = small, poorly fitted or top-dose-only effect; inactive = no such curve, though single readings can be large or run the other way.
# Tested on: Zika virus NS2B-NS3 protease (linked construct)
# Assay: Primary screen NINDS Rhodamine qHTS for Zika virus inhibitors (AID 1347160); also: nearly all actives have a fitted effect of over 55% in size
# Settings: purified NS2B-NS3 protease, Rhodamine110 substrate fluorescence; series mostly up to 57.1 µM; activity change, negative = inhibition: at the top concentration
# Procedure, shortened: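 Purified NS2B-NS3 protease with the NS2B hydrophilic domain joined by a flexible linker (25 nM) in 10 mM Tris-HCl pH 8.0, 0.01% Tween 20, preincubated 15 min at RT with compound; Rhodamine110 peptide substrate 1.5 µM; fluorescence change over 15 min; 4-parameter Hill fit.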
# % is scaled to controls: 0 for no effect and ±100 for the full control effect; potency is read from the fitted curve at half-maximal effect.
SMILES,"activity change, negative = inhibition",outcome,Potency
COc1cc(Br)c(Nc2nc(-c3c(C)nc4ncccn34)cs2)c(Br)c1,20.1% (inactive),–,–
O=C(O)C1CN(Cc2ccc(-c3nc4cc(Cc5ccccc5F)ccc4s3)c(F)c2)C1,-8.39% [at 10.7 µM] (inactive),–,–
C[C@@H]1[C@H]2[C@H](O[C@@H]3O[C@H](CO)[C@@H](O)[C@H](O)[C@H]3O)OC=C(C(=O)O)[C@H]2C[C@@H]1O,–,inactive; activator [at 33.1 µM],–
O=C(O)c1cc(-c2c(-c3ccccc3)nn3ccccc23)n[nH]c1=O,–,inactive,–
CN(C)C/C=C/C(=O)Nc1cc2c(Nc3ccc(F)c(Cl)c3)ncnc2cc1OC1CCOC1 (stereo not given),–,inactive; activator,–
O=C(Nc1ccn[nH]1)c1c(F)cccc1F,–,inactive,–
Nc1nc2c(c(=O)[nH]1)C[C@@H](CCc1ccc(C(=O)N[C@@H](CCC(=O)O)C(=O)O)cc1)CN2,30% (inactive),–,–
O=C(NCc1cccc(O)c1)Nc1nc(-c2ccncc2)cs1,–,inactive,–
O=C(CCc1nnc2n(Cc3ccc(Cl)cc3)c(=O)c3ccccc3n12)NCCC1=CCCCC1,–,inactive,–
C=C(C)C(=O)OC1CC2(C)OC(=CC2=O)C(=C)CC2OC(=O)C(COC)C12 (stereo not given),-6.82% [at 33.1 µM] (inactive),–,–
C=CC1C(OC2OC(CO)C(O)C(O)C2O)OC=C(C(=O)OC)C1CC1CC(=O)CC(CCc2ccc(O)cc2)O1 (stereo not given),-1.37% [at 15.1 µM] (inactive),–,–
CC1=CC(=O)[C@]2(O[C@@H]3O[C@@H](C)[C@H](O)[C@@H](O)[C@H]3OC(=O)/C=C/c3ccccc3)C=CO[C@@H](O[C@@H]3O[C@H](CO)[C@@H](O)[C@H](O)[C@H]3O)[C@H]12,-26.5% [at 15.1 µM] (inactive),–,–
O=C1NC(=O)C(c2cn3c4c(cccc24)CCC3)C1c1c[nH]c2ccccc12 (stereo not given),14.1% (inactive),–,–
[N-]=[N+]=N[C@]1(CO)O[C@@H](n2ccc(=O)[nH]c2=O)[C@@H](O)[C@@H]1O,28% (inactive),–,–
COc1c2c(c(CO)c3c1C(=O)OC3)OC1(C)CCC3(O)C(C)(C)OC(=O)CCC3(C)C1C2 (stereo not given),-1.44% [at 33.1 µM] (inactive),–,–
C/C1=C\CC[C@]2(C)O[C@@H]2[C@H](O)[C@H](C(C)C)[C@H](OC(=O)/C=C/c2ccccc2)C1,8.73% [at 33.1 µM] (inactive),–,–
C=C(C(=O)O)C1CCC2(C)CCC(O)C(C)(O)C2C1 (stereo not given),-2.55% (inactive),–,–
O=C(/C=C/c1ccc(O)cc1)N[C@@H](Cc1ccc(O)cc1)C(=O)O,–,inactive [at 33.1 µM],–
CC(=O)CCC1=C(C)C(O[C@@H]2O[C@H](CO)[C@@H](O)[C@H](O)[C@H]2O)C(O)CC1(C)C (stereo not given in full),1.44% [at 33.1 µM] (inactive),–,–
C[C@@H]1O[C@@H](OC[C@H]2O[C@@H](OC(CCCCc3ccc(O)cc3)CCc3ccc(O)cc3)[C@H](O)[C@@H](O)[C@@H]2O)[C@H](O)[C@H](O)[C@H]1O (stereo not given in full),-6.55% [at 15.1 µM] (inactive),–,–

SMILES,"activity change, negative = inhibition",outcome,Potency
COc1cc2ncnc(Nc3cccc(Cl)c3F)c2cc1OC(=O)N1CCN(C)C[C@H]1C,23.7% (inactive),–,–
CN(C)CC1CCOC1(c1ccccc1)c1ccccc1 (stereo not given),38% [at 15.1 µM] (inactive),–,–
O=S(=O)(NC1CCC(c2cc(F)ccc2F)(S(=O)(=O)c2ccc(Cl)cc2)CC1)C(F)(F)F (stereo not given),–,–,12.6 µM (active)
C[C@H](NC(=O)CCc1nc2ccccc2c(=O)[nH]1)c1ccccc1,–,inactive,–
C=C1CCC2C(C)(C(=O)O)CCCC2(C)C1CCC(C)CC(=O)O (stereo not given),-15.5% [at 33.1 µM] (inactive),–,–
CC(C)=CCC/C(C)=C/CCC1(C)Oc2c(c(O)cc3c2CN(C(CCC(=O)O)C(=O)O)C3=O)CC1O (stereo not given),-13.2% [at 33.1 µM] (inactive),–,–
CC(=O)O[C@H]1C[C@@](O)(C(C)C)C2[C@@H](OC(=O)c3ccc(O)cc3)C[C@@]3(C)O[C@H]3C[C@]21C (stereo not given in full),-6.41% [at 33.1 µM] (inactive),–,–
N[C@H]1Cc2ccccc2N(O)C1=O,–,inactive,–
C=C1CCC2C(C)(C(=O)O)CCCC2(C)C1CC/C(=C\CO)CO (stereo not given),–,inactive [at 33.1 µM],–
CC(CCC1(O)OC2CC3C4CCC5CC(O[C@@H]6O[C@H](CO)[C@@H](O)[C@H](O)[C@H]6O[C@@H]6O[C@@H](C)[C@H](O)[C@@H](O)[C@H]6O)C(O)CC5(C)C4CCC3(C)C2C1C)CO[C@@H]1O[C@H](CO)[C@@H](O)[C@H](O)[C@H]1O (stereo not given in full),-21.9% [at 15.1 µM] (inactive),–,–
COC(=O)C1=CO[C@@H](O[C@@H]2O[C@H](CO)[C@@H](O)[C@H](O)[C@H]2O)[C@H]2[C@@H]1CC(OC)O[C@@H]2C (stereo not given in full),-14.2% [at 33.1 µM] (inactive),–,–
C=C1CC[C@@H]2[C@](C)(CO[C@@H]3O[C@H](CO)[C@@H](O)[C@H](O)[C@H]3O)[C@H](O)CC[C@@]2(C)[C@@H]1C/C=C1/C(=O)OC[C@H]1O,4.88% [at 33.1 µM] (inactive),–,–
COC(=O)C[C@H]1C(C)(C)[C@H](OC(C)=O)C2CC3=C4CC(=O)O[C@@H](c5ccoc5)[C@]4(C)CCC3[C@@]1(C)C2=O (stereo not given in full),-1.08% [at 33.1 µM] (inactive),–,–
CC(C)(O)c1ccc2c(c1)C(O)C[C@H]1[C@](C)(C(=O)O)CCC[C@]21C (stereo not given in full),-21.5% [at 33.1 µM] (inactive),–,–
C[C@@H]1O[C@@H](O[C@H]2[C@@H]3C=CO[C@@H](O[C@@H]4O[C@H](CO)[C@@H](O)[C@H](O)[C@H]4O)[C@@H]3[C@@]3(CO)O[C@@H]23)[C@H](OC(=O)/C=C/c2ccccc2)[C@H](O)[C@H]1O,5.24% [at 15.1 µM] (inactive),–,–
CC1(C)CCCC2(C)C1CC=C1C(=O)OC(O)C12O (stereo not given),-11.3% (inactive),–,–
CC1CCCCN1S(=O)(=O)c1ccc(N2CCCC2=O)cc1 (stereo not given),–,inactive,–
C[C@@H]1C[C@@H]2O[C@H]2/C=C\C=C\C(=O)Cc2c(Cl)c(O)cc(O)c2C(=O)O1,-15.4% [at 33.1 µM] (inactive),–,–
Nc1ncnc2c1nc(N)n2[C@@H]1O[C@H](CO)[C@@H](O)[C@H]1O,22.2% (inactive),–,–
O=C(CCc1ccccc1)N1CCC(O)(Cn2cnc3cc(Cl)ccc3c2=O)CC1,19.8% (inactive),–,–
